This note sets out measurements from the supplement of paper PMC6953052.

Where a name gives a salt, the structure may show the parent alone. Whole data set: some 1,700 compounds, median “fraction of GFP-LC3-positive cells (≥5 vesicles/cell)” near 0.058, cut for the highest 2% near 0.59. Only a selection was taken, and the highest values are over-represented in it overall.

The test relates to CbCln3 +/+ GFP-LC3 cerebellar neuronal cells. As to the kind of experiment: fraction of GFP-LC3-positive cells (≥5 vesicles/cell); higher = more autophagosome accumulation. Summed up: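 By pin transfer, ~50 nL of compound in DMSO went in duplicate into 384-well plates holding 2 × 10^3 wild-type or mutant CbCln3 cerebellar cells per well that stably express GFP-LC3, followed by 24 h at 33 °C. The final 30 min included Hoechst 33342 and LysoTracker Red, and then came 3.2% PFA fixation and 10× imaging of three fields per well. Each value gives the fraction of cells above a vesicle threshold, averaged across duplicates, with CellProfiler counting GFP-LC3 vesicles and out-of-focus images left out. The threshold is 5 or more vesicles per cell.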
`N#CC(C#N)=Cc1ccc(O)c(O)c1`: the “fraction of GFP-LC3-positive cells” value is 0.094.

For the compound `CC(C)(C)c1cc(C=C(C#N)C#N)cc(C(C)(C)C)c1O`, the “fraction of GFP-LC3-positive cells” value was found to be 0.357.

With `CC(C)(C)c1cc(C=C(C#N)C#N)cc(C(C)(C)C)c1O` [tyrphostin 9], the “fraction of GFP-LC3-positive cells” value was determined as 0.67.

Regarding `N#CC(C#N)=Cc1cc(O)c(O)c(O)c1`, the “fraction of GFP-LC3-positive cells” value was 0.0475.

Turning to `CCN(CC)C(=O)N[C@H]1C[C@@H]2c3cccc4[nH]cc(c34)C[C@H]2N(C)C1.O=C(O)/C=C\C(=O)O` [S(-)-terguride hydrogen maleate], the “fraction of GFP-LC3-positive cells” value stood at 0.0461.

For `CC(C)[C@]12O[C@H]1[C@@H]1O[C@]13[C@]1(O[C@H]1C[C@H]1C4=C(CC[C@@]13C)C(=O)OC4)[C@@H]2O` [Triptolide], the “fraction of GFP-LC3-positive cells” value stood at 0.268.

Regarding `Cl.NCCc1c[nH]c2ccc(O)cc12` [Serotonin hydrochloride], the “fraction of GFP-LC3-positive cells” value amounted to 0.0685.

Take `C#CCN(C)[C@H](C)Cc1ccccc1.Cl` [Selegiline hydrochloride]: the “fraction of GFP-LC3-positive cells” value was determined as 0.0621.

For the compound `C[N+]1(C)CCCC(OC(=O)C(O)(c2ccccc2)c2ccccc2)C1.[Br-]` (stereo not drawn) [Mepenzolate bromide], the “fraction of GFP-LC3-positive cells” value came out at 0.0681.

Consider `COC1=C[C@@H]2C3=C([C@@H]2C1=O)[C@@H](NC(C)=O)CCc1cc(OC)c(OC)c(OC)c13` [Lumicolchicine gamma], for which the “fraction of GFP-LC3-positive cells” value was 0.0307.

Take `COc1cc2c(c(OC)c1OC)-c1ccc(O)c(=O)cc1[C@@H](N)CC2` [Trimethylcolchicinic acid]: the “fraction of GFP-LC3-positive cells” value came to 0.0619.

Take `COc1cc2c(c(OC)c1OC)-c1ccc(OC)c(=O)cc1[C@@H](NC(C)=O)CC2` [Colchicine]: the “fraction of GFP-LC3-positive cells” value was 0.778.

In the case of `CC(C)(O)[C@H]1O[C@H]2CC[C@@]3(C)[C@@](O)(CC[C@H]4Cc5c([nH]c6ccccc56)[C@@]43C)C2=CC1=O`, the “fraction of GFP-LC3-positive cells” value worked out at 0.0216.

`C/C=C(/C)C(=O)O[C@H]1C(C)=C2[C@H]([C@@H]1OC(=O)CCCCCCC)[C@@](C)(OC(C)=O)C[C@H](OC(=O)CCC)[C@@]1(O)[C@H]2OC(=O)[C@@]1(C)O`: the “fraction of GFP-LC3-positive cells” value is 0.665.

As to `Cl.O[C@@H]1CCCC[C@H]1N1CCC(c2ccccc2)CC1` [L(-)-vesamicol hydrochloride], the “fraction of GFP-LC3-positive cells” value was 0.076.

Regarding `CC(C)N(CCC(C(N)=O)(c1ccccc1)c1ccccn1)C(C)C` (stereo not drawn) [Disopyramide], the “fraction of GFP-LC3-positive cells” value worked out at 0.0661.

As to `COc1cc2c(cc1O)[C@@H]1Cc3ccc(OC)c(O)c3CN1CC2` [Scoulerine], the “fraction of GFP-LC3-positive cells” value was determined as 0.588.

On to `O.O.O.O=C1OC2(c3cc(Br)c([O-])cc3Oc3c2cc(Br)c([O-])[c]3[Hg][OH])c2ccccc21.[Na+].[Na+]` (stereo not drawn) [Merbromin], for which the “fraction of GFP-LC3-positive cells” value was 0.957.

Consider `CCCCC/C=C\C/C=C\C/C=C\C/C=C\CCCC(=O)NCc1ccc(O)c(OC)c1` [Arvanil], for which the “fraction of GFP-LC3-positive cells” value stood at 0.144.

As to `CC[C@@]1(O)C(=O)OCc2c1cc1n(c2=O)Cc2cc3ccccc3nc2-1` [Camptothecine (S,+)], the “fraction of GFP-LC3-positive cells” value was 0.321.

As for `OC[C@H]1O[C@@H](n2cnc3cc(Cl)c(Cl)cc32)C(O)[C@H]1O` (stereo partly drawn), the “fraction of GFP-LC3-positive cells” value worked out at 0.0687.

With `C=C1[C@@H](O)C2O[C@@]3(CCC2O[C@@H]1C(O)C[C@H](C)C1O[C@@]2(CCCCO2)CC[C@H]1C)CC[C@@H](/C=C/[C@@H](C)[C@@H]1CC(C)=C[C@@]2(O[C@H](C[C@@](C)(O)C(=O)O)CCC2O)O1)O3` (stereo partly drawn) [okadaic acid], the “fraction of GFP-LC3-positive cells” value came out at 0.831.

For `CCN1C[C@]2(COC)CC[C@H](O)[C@]34C1[C@H](C[C@H]23)[C@@]1(O)C[C@H](OC)[C@H]2C[C@@H]4[C@@H]1[C@H]2OC(C)=O` [Condelphine], the “fraction of GFP-LC3-positive cells” value amounted to 0.043.

`O=C(O)/C=C\C(=O)O.O=C(O)/C=C\C(=O)O.c1ccc2nc(N3CCNCC3)ccc2c1` [Quipazine dimaleate salt]: the “fraction of GFP-LC3-positive cells” value worked out at 0.041.

Consider `C[C@H]1CCC/C=C/C2C[C@H](O)C[C@H]2[C@H](O)/C=C/C(=O)O1` (stereo partly drawn) [brefeldin A], for which the “fraction of GFP-LC3-positive cells” value was determined as 0.0802.

Consider `C=C1[C@@H](C)[C@H]2[C@H](Cc3ccccc3)NC(=O)[C@]23[C@H](OC(C)=O)/C=C/[C@](C)(O)C(=O)[C@@H](C)C/C=C/[C@H]3[C@@H]1O` [cytochalasin D], for which the “fraction of GFP-LC3-positive cells” value stood at 0.411.

As to `CCCC[C@@H](C)[C@@H](OC(=O)C[C@@H](CC(=O)O)C(=O)O)[C@H](C[C@@H](C)C[C@H](O)CCCC[C@@H](O)C[C@H](O)[C@H](C)N)OC(=O)C[C@H](CC(=O)O)C(=O)O` [Fumonisin B1], the “fraction of GFP-LC3-positive cells” value is 0.0462.

For the compound `CCN1C[C@]2(C)CC[C@H](O)[C@]34C1[C@H](C[C@H]23)[C@@]1(O)C[C@H](OC)[C@H]2C[C@@H]4[C@@H]1C2O` (stereo partly drawn) [Karakoline], the “fraction of GFP-LC3-positive cells” value came out at 0.0388.

Take `CNc1ccc2oc(C[C@@H]3OC4(CC[C@@H]3C)O[C@H](C(C)C(=O)c3ccc[nH]3)[C@H](C)C[C@H]4C)nc2c1C(=O)O` (stereo partly drawn): the “fraction of GFP-LC3-positive cells” value came out at 0.276.

With `C=C(C)[C@H]1O[C@H]2CC[C@@]3(C)[C@@](O)(CC[C@H]4[C@@H]5OC(C)(C)[C@H]6C[C@@H]7C(=C)Cc8c(Cl)cc9[nH]c(c5c9c8[C@@]76O)[C@@]43C)[C@]23O[C@@H]3[C@H]1O`, the “fraction of GFP-LC3-positive cells” value was determined as 0.667.

`CN1C2CCCC1CC(=O)C2.Cl` [Pseudopelletierine hydrochloride]: the “fraction of GFP-LC3-positive cells” value came to 0.111.

Take `CN[C@@H]1C[C@H]2O[C@@](C)([C@@H]1OC)n1c3ccccc3c3c4c(c5c6ccccc6n2c5c31)C(=O)NC4` [staurosporine]: the “fraction of GFP-LC3-positive cells” value worked out at 0.542.

For the compound `CCCCCCCCCCCCCCCCOC[C@H](COP(=O)([O-])OCC[N+](C)(C)C)OC(C)=O`, the “fraction of GFP-LC3-positive cells” value is 0.0259.

On to `CCCCCC1OC1C/C=C\CCCCCCCC(=O)O` (stereo not drawn), for which the “fraction of GFP-LC3-positive cells” value came out at 0.062.

Turning to `CCCCCC1OC1C/C=C\CCCCCCCC(=O)O` (stereo not drawn) [Leukotoxin B (12,13-EODE)], the “fraction of GFP-LC3-positive cells” value is 0.0763.

In the case of `Cc1c2ccncc2c(C)c2c1[nH]c1ccccc12` [Ellipticine], the “fraction of GFP-LC3-positive cells” value was 0.984.

Regarding `Cc1nccc2c1[nH]c1ccccc12.Cl` [Harmane hydrochloride], the “fraction of GFP-LC3-positive cells” value stood at 0.0738.

For the compound `O=C1C=C2C=C[C@@H]3CC2(O1)[C@H]1CCCCN31` [Securinine], the “fraction of GFP-LC3-positive cells” value came out at 0.0519.

In the case of `CC(C)(C)NCC(O)c1cc(Cl)c(N)c(Cl)c1.Cl` (stereo not drawn) [Clenbuterol hydrochloride], the “fraction of GFP-LC3-positive cells” value was 0.0519.

For `CC[C@@H](CO)NC(=O)[C@@H]1C=C2c3cccc4[nH]cc(c34)C[C@H]2N(C)C1.O=C(O)/C=C\C(=O)O` [Methylergometrine maleate], the “fraction of GFP-LC3-positive cells” value was determined as 0.0308.

Regarding `CC1=CC(=O)C2=C(C)C[C@H](O)[C@@H]3[C@H](OC(=O)[C@H]3C)[C@@H]12.O` [Austricine], the “fraction of GFP-LC3-positive cells” value turned out to be 0.0585.

With `Clc1ccc(C2CC3CCC2N3)cn1` (racemic) [epibatidine (+/-)], the “fraction of GFP-LC3-positive cells” value amounted to 0.0633.

For `N#CC(C#N)=NNc1ccc(OC(F)(F)F)cc1`, the “fraction of GFP-LC3-positive cells” value amounted to 0.918.

On to `C[C@@H]1O[C@@H](O[C@@H]2C=C3CCC4C(CC[C@]5(C)[C@@H](c6ccc(=O)oc6)CC[C@]45O)[C@@]3(C)CC2)[C@H](O)[C@H](O)[C@H]1O` (stereo partly drawn) [Proscillaridin A], for which the “fraction of GFP-LC3-positive cells” value turned out to be 0.0563.

In the case of `CN1CCC2=C[C@H](O)[C@H]3OC(=O)c4cc5c(cc4[C@H]3[C@@H]21)OCO5` [Hippeastrine hydrobromide], the “fraction of GFP-LC3-positive cells” value turned out to be 0.0629.

Take `CN1Cc2c(ccc3c2OCO3)[C@@H]2[C@H]1c1cc3c(cc1C[C@@H]2O)OCO3.O` [Chelidonine (+)]: the “fraction of GFP-LC3-positive cells” value stood at 0.593.

On to `CN1CCc2cc3c(cc2[C@H]1[C@@H]1OC(=O)c2c1ccc1c2OCO1)OCO3` [Bicuculline (+)], for which the “fraction of GFP-LC3-positive cells” value came out at 0.0481.

As to `CCCCCC[C@H]1C(=O)O[C@H](C)C(NC(=O)c2cccc(NC=O)c2O)C(=O)O[C@@H](C)[C@@H]1OC(=O)CC(C)C` (stereo partly drawn) [Antimycin A], the “fraction of GFP-LC3-positive cells” value worked out at 0.0705.

Turning to `CC/C=C\C[C@@H](/C=C/C=C\C/C=C\C/C=C\CCCC(=O)O)OO`, the “fraction of GFP-LC3-positive cells” value turned out to be 0.0447.

For `C/C1=C/C(=O)O[C@@H]2C[C@@H](CC[C@H](C)/C=C\CC1)O[C@@](O)([C@@H]1CSC(=O)N1)C2` [Latrunculin B], the “fraction of GFP-LC3-positive cells” value was determined as 0.94.

`COC1=CC(=O)OC(/C=C/c2ccccc2)C1` (racemic) [Kavain (+/-)]: the “fraction of GFP-LC3-positive cells” value is 0.0407.

Consider `O=c1[nH]c2ccccc2n1C1CCN(CCCC(c2ccc(F)cc2)c2ccc(F)cc2)CC1` [Pimozide], for which the “fraction of GFP-LC3-positive cells” value is 0.0546.

For the compound `COc1ccc2c(c1OC)CN1CCc3cc4c(cc3C1C2)OCO4` (stereo not drawn) [(d,l)-Tetrahydroberberine], the “fraction of GFP-LC3-positive cells” value amounted to 0.0361.

In the case of `COc1cc([C@@H]2c3cc4c(cc3[C@H](O)[C@H]3COC(=O)[C@H]23)OCO4)cc(OC)c1OC` [Podophyllotoxin], the “fraction of GFP-LC3-positive cells” value worked out at 0.682.

In the case of `COc1ccc2c(c1OC)C(=O)O[C@@H]2[C@H]1c2cc3c(cc2CCN1C)OCO3.Cl` [Hydrastine hydrochloride], the “fraction of GFP-LC3-positive cells” value worked out at 0.0565.

Regarding `CCCCC/C=C\C/C=C\C/C=C\C/C=C\CCCC(=O)NCCO`, the “fraction of GFP-LC3-positive cells” value worked out at 0.0573.

Consider `CCCCC/C=C\C/C=C\C/C=C\C/C=C\CCCC(=O)NCCO` [Anandamide (20:4, n-6)], for which the “fraction of GFP-LC3-positive cells” value is 0.0367.

Regarding `COC(=O)[C@@]1(O)C[C@@H]2O[C@@]1(C)n1c3ccccc3c3c4c(c5c6ccccc6n2c5c31)C(=O)NC4`, the “fraction of GFP-LC3-positive cells” value is 0.16.
